Each structure is given as a SMILES string. Where “and” joins values, the source holds several entries; their conditions need not be identical. Equal entries are not always repeated. Results filed as inconclusive are left out. Entries that show only a call come without a potency. The source holds several records for some structures; these can differ, active in one and inactive in another. Calls of active or inactive are those of the source. Unless noted, calls come from the whole dose curve.
Potency is the fitted concentration of half-maximal effect.

The first assay can be described thus: qHTS assay for small molecules that induce genotoxicity in human embryonic kidney cells expressing luciferase-tagged ATAD5 (AID 651632; active = well fitted activation curve with a large enough effect in the repeat runs; note: nearly all actives have a fitted effect of over 15% in size). As to conditions: HEK293T ATAD5-luciferase induction, 16 h; series mostly up to 83.3 µM. The method, boiled down: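 Quantitative HTS in HEK293T expressing luciferase-tagged ATAD5, whose levels rise upon DNA damage. Exposure ran 16 hr at 37C and 5% CO2, with luminescence read 30 min after Amplite addition at room temperature.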
Take `N[C@@H](Cc1ccc(N(CCCl)CCCl)cc1)C(=O)O`: the Potency result is “inactive”.

On to `c1ccc(N=Nc2ccccc2)cc1`, for which the Potency result was “inactive”.

Turning to `COc1ccc(C=O)cc1`, the Potency entry was “inactive”.

Turning to `c1ccc(NNc2ccccc2)cc1`, the Potency result is “inactive”.

Consider `C[C@]12CCC(=O)C(O)=C1CC[C@@H]1[C@@H]2CC[C@]2(C)C(=O)CC[C@@H]12`, for which the Potency entry was “inactive”.

Take `C=CCN(CC=C)C(=O)C(Cl)Cl`: the Potency result is “inactive”.

Consider `Nc1ccc(Cl)c(Cl)c1`, for which the Potency result was “inactive”.

As for `N#CCCCl`, the Potency result is “inactive”.

Consider `O=[N+]([O-])c1cccc2ccccc12`, for which the Potency result was “inactive”.

Consider `CCN(CC)C(=O)SCc1ccc(Cl)cc1`, for which the Potency entry was “inactive”.

With `Nc1ccc(-c2ccccc2)cc1`, the Potency entry is “inactive”.

For the compound `O=[N+]([O-])c1ccc(O)c([N+](=O)[O-])c1`, the Potency result is “inactive”.

Regarding `Oc1cc(Cl)ccc1Oc1ccc(Cl)cc1Cl`, the Potency result is “inactive”.

In the case of `Nc1ccc(Cl)cc1N`, the Potency was 56.7 µM (active) and 5.45 µM (active).

`COP(=S)(OC)Oc1cc(Cl)c(Cl)cc1Cl`: the Potency entry was “inactive”.

Consider `Oc1c(Cl)c(Cl)c(Cl)c(Cl)c1Cl`, for which the Potency entry is “inactive”.

For `Cc1cc(Cl)ccc1OCCCC(=O)O`, the Potency entry was “inactive”.

As to `CC(C)N(C(=O)SCC(Cl)=C(Cl)Cl)C(C)C`, the Potency result is “inactive”.

For the compound `CCCCC(CC)COC(=O)c1ccc(C(=O)OCC(CC)CCCC)c(C(=O)OCC(CC)CCCC)c1` (stereo not drawn), the Potency entry is “inactive”.

The next assay in a line: qHTS assay for small molecule agonists of the p53 signaling pathway - cell viability (AID 651633). Note: nearly all actives have a fitted effect of over 30% in size. Particulars: p53RE-bla HCT-116 viability, ATP luminescence, 16 h; series mostly up to 83.3 µM. The method, boiled down:
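p53RE-bla cells, seeded at 4,000 per well and rested 5 h at 37 C/5% CO2, received compounds in DMSO for 16 h at 37 C. CellTiter-Glo was then added, and luminescence was read after 30 min at room temperature to gauge cytotoxicity.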
(In qHTS, concentration-response curves come from the screen itself.)
Consider `O=C1C=CC(=O)C=C1`, for which the Potency entry is “inactive”.

As to `C=CCc1ccc2c(c1)OCO2`, the Potency result is “inactive”.

For `CCCCOCCOP(=O)(OCCOCCCC)OCCOCCCC`, the Potency was 54.5 µM (active) and inactive.

For `N[C@@H](Cc1ccc(N(CCCl)CCCl)cc1)C(=O)O`, the Potency result is “inactive”.

As to `CCC(=O)O[C@H]1CC[C@H]2[C@@H]3CCC4=CC(=O)CC[C@]4(C)[C@H]3CC[C@]12C`, the Potency entry was “inactive and 61.1 µM (active)”.

As to `CCOC(=S)S`, the Potency entry is “inactive”.

Take `Nn1cnnc1`: the Potency result was “inactive”.

As to `c1ccc(N=Nc2ccccc2)cc1`, the Potency entry was “inactive”.

Consider `OCC(O)CO`, for which the Potency result was “inactive”.

Consider `COc1ccc(C=O)cc1`, for which the Potency result was “inactive”.

`ClC1C(Cl)C(Cl)C(Cl)C(Cl)C1Cl` (stereo not drawn): the Potency entry was “inactive”.

Consider `c1ccc(NNc2ccccc2)cc1`, for which the Potency entry is “inactive”.

On to `C[C@]12CCC(=O)C(O)=C1CC[C@@H]1[C@@H]2CC[C@]2(C)C(=O)CC[C@@H]12`, for which the Potency entry was “inactive”.

In the case of `CCN(CC)N=O`, the Potency result was “inactive”.

`CCCCN(CCCC)N=O`: the Potency result was “inactive”.

With `C=CCN(CC=C)C(=O)C(Cl)Cl`, the Potency entry was “inactive”.

Take `O=C(O)C(F)(F)C(F)(F)C(F)(F)C(F)(F)C(F)(F)C(F)(F)C(F)(F)F`: the Potency entry was “inactive”.

For `CCOP(=S)(OCC)O/N=C(\C#N)c1ccccc1`, the Potency entry is “inactive”.

As for `Nc1ccc(Cl)c(Cl)c1`, the Potency entry was “inactive”.

On to `N#CCCCl`, for which the Potency result is “inactive”.

In the case of `O=[N+]([O-])c1cccc2ccccc12`, the Potency entry was “inactive”.

Take `CCN(CC)C(=O)SCc1ccc(Cl)cc1`: the Potency result is “inactive”.

In the case of `COP(=O)(OC)OC`, the Potency result was “inactive”.

For the compound `Nc1ccc(-c2ccccc2)cc1`, the Potency result is “inactive”.

For the compound `O=[N+]([O-])c1ccc(O)c([N+](=O)[O-])c1`, the Potency result is “inactive”.

In the case of `CN(C)C(=O)Nc1ccc(Cl)cc1`, the Potency result was “inactive”.

As to `Oc1cc(Cl)ccc1Oc1ccc(Cl)cc1Cl`, the Potency is 3.95 µM (active).

For `Nc1ccc(Cl)cc1N`, the Potency result is “inactive”.

Regarding `COP(=S)(OC)Oc1cc(Cl)c(Cl)cc1Cl`, the Potency result is “inactive”.

For the compound `CC(C)C(=O)OCC(C)(C)C(OC(=O)C(C)C)C(C)C` (stereo not drawn), the Potency was 30.9 µM (active) and inactive.

As to `C#C[C@]1(O)CC[C@H]2[C@@H]3CCC4=CC(=O)CC[C@]4(C)[C@H]3CC[C@@]21C`, the Potency result is “inactive”.

Consider `NNC(N)=S`, for which the Potency result was “inactive”.

Regarding `Oc1c(Cl)c(Cl)c(Cl)c(Cl)c1Cl`, the Potency result is “inactive”.

For the compound `CCCCCCOC(=O)c1ccccc1C(=O)OCCCCCC`, the Potency entry was “inactive”.

Take `Cc1cc(Cl)ccc1OCCCC(=O)O`: the Potency entry is “inactive”.

Take `CC(C)N(C(=O)SCC(Cl)=C(Cl)Cl)C(C)C`: the Potency result is “inactive”.

On to `O=c1oc2ccccc2c(O)c1C(CC(O)c1ccc(-c2ccc(Br)cc2)cc1)c1ccccc1` (stereo not drawn), for which the Potency was 9.44 µM (active) and 51.6 µM (active).

For `CCCCC(CC)COC(=O)c1ccc(C(=O)OCC(CC)CCCC)c(C(=O)OCC(CC)CCCC)c1` (stereo not drawn), the Potency entry was “inactive”.

The next assay can be described thus: qHTS assay for small molecules that induce genotoxicity in human embryonic kidney cells expressing luciferase-tagged ATAD5 - cell viability (AID 651634). Note: nearly all actives have a fitted effect of over 25% in size. Particulars: HEK293T ATAD5-luc cells viability, CellTiter-Fluor, 15.5 h; series mostly up to 83.3 µM. The method, boiled down:
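After 15.5 hr incubation with compound at 37C, 5% CO2, HEK293T ATAD5-luciferase cells received CellTiter-Fluor reagent; fluorescence intensity was quantified following 30 min at 37C.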
`O=C1C=CC(=O)C=C1`: the Potency result is “inactive”.

In the case of `C=CCc1ccc2c(c1)OCO2`, the Potency entry is “inactive”.

On to `CCCCOCCOP(=O)(OCCOCCCC)OCCOCCCC`, for which the Potency result was “inactive”.

For `N[C@@H](Cc1ccc(N(CCCl)CCCl)cc1)C(=O)O`, the Potency entry was “inactive”.

As to `CCC(=O)O[C@H]1CC[C@H]2[C@@H]3CCC4=CC(=O)CC[C@]4(C)[C@H]3CC[C@]12C`, the Potency entry is “inactive”.

Take `CCOC(=S)S`: the Potency entry was “inactive”.

Regarding `Nn1cnnc1`, the Potency entry is “inactive”.

Consider `c1ccc(N=Nc2ccccc2)cc1`, for which the Potency result was “inactive”.

Consider `OCC(O)CO`, for which the Potency result was “inactive”.

For the compound `COc1ccc(C=O)cc1`, the Potency result was “inactive”.

For `ClC1C(Cl)C(Cl)C(Cl)C(Cl)C1Cl` (stereo not drawn), the Potency result is “inactive”.

As to `c1ccc(NNc2ccccc2)cc1`, the Potency entry is “inactive”.

On to `C[C@]12CCC(=O)C(O)=C1CC[C@@H]1[C@@H]2CC[C@]2(C)C(=O)CC[C@@H]12`, for which the Potency entry is “inactive”.

Turning to `CCN(CC)N=O`, the Potency result is “inactive”.

For the compound `CCCCN(CCCC)N=O`, the Potency entry was “inactive”.

Take `C=CCN(CC=C)C(=O)C(Cl)Cl`: the Potency result is “inactive”.

`O=C(O)C(F)(F)C(F)(F)C(F)(F)C(F)(F)C(F)(F)C(F)(F)C(F)(F)F`: the Potency entry is “inactive”.

In the case of `CCOP(=S)(OCC)O/N=C(\C#N)c1ccccc1`, the Potency result is “inactive”.

As to `Nc1ccc(Cl)c(Cl)c1`, the Potency entry is “inactive”.

For the compound `N#CCCCl`, the Potency result was “inactive”.

For `O=[N+]([O-])c1cccc2ccccc12`, the Potency entry was “inactive”.

With `CCN(CC)C(=O)SCc1ccc(Cl)cc1`, the Potency entry is “inactive”.

As to `COP(=O)(OC)OC`, the Potency entry was “inactive”.

Regarding `Nc1ccc(-c2ccccc2)cc1`, the Potency entry is “inactive”.

`O=[N+]([O-])c1ccc(O)c([N+](=O)[O-])c1`: the Potency is 27.4 µM (active) and 27.3 µM (active).

With `CN(C)C(=O)Nc1ccc(Cl)cc1`, the Potency result was “inactive”.

For the compound `Nc1ccc(Cl)cc1N`, the Potency result is “inactive”.

In the case of `COP(=S)(OC)Oc1cc(Cl)c(Cl)cc1Cl`, the Potency result was “inactive”.

With `CC(C)C(=O)OCC(C)(C)C(OC(=O)C(C)C)C(C)C` (stereo not drawn), the Potency result is “inactive”.

Regarding `C#C[C@]1(O)CC[C@H]2[C@@H]3CCC4=CC(=O)CC[C@]4(C)[C@H]3CC[C@@]21C`, the Potency result is “inactive”.

For `NNC(N)=S`, the Potency entry was “inactive”.

`CCCCCCOC(=O)c1ccccc1C(=O)OCCCCCC`: the Potency entry was “inactive”.

As to `Cc1cc(Cl)ccc1OCCCC(=O)O`, the Potency entry is “inactive”.

For `CC(C)N(C(=O)SCC(Cl)=C(Cl)Cl)C(C)C`, the Potency result is “inactive”.

Take `O=c1oc2ccccc2c(O)c1C(CC(O)c1ccc(-c2ccc(Br)cc2)cc1)c1ccccc1` (stereo not drawn): the Potency entry is “inactive”.

On to `CCCCC(CC)COC(=O)c1ccc(C(=O)OCC(CC)CCCC)c(C(=O)OCC(CC)CCCC)c1` (stereo not drawn), for which the Potency result is “inactive”.
